Screens as filed in PubChem BioAssay.
EWS-Fli block: EWS/Fli-driven NR0B1 reporter inhibitors, primary screen, A673 cells, NR0B1 luciferase, luminescence, MLPCN library | viability-normalised | inhibition, % at 12.6 µM | actives 0.67% (n = 350,000) | AID 651661, 2012;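 active = mean inhibition of at least 50% after viability correction, with every replicate also passing that limit; inconclusive = mean reaches 50% but only one of two replicates passes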;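 note: firefly luciferase signal divided by Alamar Blue viability fluorescence both relative to DMSO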
PAX8 inh HTS: inhibitors of PAX8-driven TPO luciferase reporter, primary screen, RMG-I cells, single concentration | SteadyGlo, 24 h | actives 1.2% (n = 360,000) | inhibition, % at 12.6 µM | AID 652154, 2013;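 active = mean replicate inhibition at least 60% with every replicate also reaching 60%; inconclusive = only one of the two criteria is met; inactive = mean below 60% and not all replicates reaching 60%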;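 note: luciferase light reporting Pax8 driven TPO promoter activity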
PGC1a acetyl inh: inhibitors of PGC1a acetylation signal, primary screen, cell-based, U2OS, AlphaScreen, inhibitor mode; AlphaScreen anti-acetyl-lysine; with virally co-expressed GCN5 acetyltransferase; inhibition, % at 15.6 µM; actives 0.17% (n = 350,000);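 active = every replicate shows inhibition of at least 40%; inconclusive = mean inhibition at least 40% but some replicate below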
Env fusion inh: inhibitors of HIV-1 Env-driven cell-cell fusion, primary screen, HeLa-JRFL effector, CEM21 target cells, luciferase. inhibition, % at 12.3 µM. actives 1.1% (n = 360,000). AID 651610, 2012;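 active = mean replicate inhibition score of at least 50 and every replicate individually at or above 50; inconclusive = only one of the two criteria met; inactive = mean below 50 and not all replicates reaching 50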
GSIS activator: GLuc luminescence reporter in INS-1E cells, primary screen for activators of glucose-dependent secretion of insulin | INS-1E GLuc reporter insulin secretion, 2-3 h | activation, % at 16.6 µM | actives 0.61% (n = 370,000);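 active = lowest replicate activation of at least 40%, so every replicate reaches that level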
CFTR F508del cor: F508del CFTR correction, initial screen, CFBE line, single point; CFBE cells, YFP halide quenching; stimulated with forskolin plus potentiator P3; % fluorescence drop versus neutral controls; activity (quench increase), % at 7.58 µM; actives 0.36% (n = 350,000);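 active = mean added fluorescence quench of at least 8% versus neutral control, with both replicates also reaching 8%; inconclusive = only one of the mean or replicate conditions met; inactive = mean below 8% and not both replicates reaching 8%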;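 note: cells transiently co-express mutant CFTR-F508del with the halide-sensitive YFP; corrector assay measuring rescue of mutant channel to the surface after 24 h compound exposure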
A number is an active result; ! = not confirmed by another sample; [ ] = dose if it differs, or a comment. Most compounds without a hit are left out; they make up all but 2.7% or so of the library.

`COC(=O)c1sc(NC(=O)c2c(C)noc2C)nc1C` gave EWS-Fli block inactive, PAX8 inh HTS inactive, PGC1a acetyl inh inactive, Env fusion inh inactive, GSIS activator inactive and CFTR F508del cor inactive.
Cn1cc(CN2CCN(c3ncccn3)CC2)c(-c2cccc(Cl)c2)n1 was read as EWS-Fli block inactive, PAX8 inh HTS inactive, PGC1a acetyl inh inactive, Env fusion inh inactive, GSIS activator inactive and CFTR F508del cor inactive.
Screening CCOC(=O)[C@@H]1[C@H]2COc3ccc(Br)cc3[C@@H]2N2C(=O)N(c3cccc(F)c3)C(=O)[C@@]12C returned EWS-Fli block inactive, PAX8 inh HTS inactive, Env fusion inh 75.2, GSIS activator inactive and CFTR F508del cor inactive.
Screening CCNC(=O)C[C@@H]1CC[C@@H]2[C@H](COc3ccc(NC(=O)c4cc(C)on4)cc3C(=O)N2C)O1 returned EWS-Fli block inactive, PAX8 inh HTS inactive, PGC1a acetyl inh inactive, Env fusion inh inactive, GSIS activator inactive and CFTR F508del cor inactive.
Screening O=C(Nc1ccc(Cl)cc1)N[C@@H]1CC[C@@H](CCn2cc(C3(O)CCCC3)nn2)O[C@H]1CO returned EWS-Fli block inactive, PAX8 inh HTS inactive, PGC1a acetyl inh inactive, Env fusion inh inactive, GSIS activator inactive and CFTR F508del cor inactive.
COc1ccc(/C=N/NC(=O)CN(C2=NS(=O)(=O)c3ccccc32)c2ccccc2)cc1OC was read as PAX8 inh HTS inactive, Env fusion inh inactive and GSIS activator 59.8.
O=C(Cc1ccc(Nc2nc3ccc(Br)cc3[nH]2)cc1)NCCc1cccs1 was read as EWS-Fli block inactive, PAX8 inh HTS inactive, Env fusion inh 61, GSIS activator inactive and CFTR F508del cor inactive.
`O=C(C[C@H]1CC[C@@H]2[C@H](COC[C@@H](O)CN2Cc2ccc(F)cc2)O1)NCc1ccccc1Cl` gave EWS-Fli block inactive, PAX8 inh HTS 92, PGC1a acetyl inh inactive, GSIS activator inactive and CFTR F508del cor inactive.
`Cc1noc(C)c1S(=O)(=O)N(C)C[C@@H]1Oc2ccc(NC(=O)Nc3cccc4ccccc34)cc2CC(=O)N([C@@H](C)CO)C[C@@H]1C` gave EWS-Fli block inactive, PAX8 inh HTS inactive, PGC1a acetyl inh inactive, Env fusion inh 59[16.7 µM], GSIS activator inactive and CFTR F508del cor inactive.
For O=C(C[C@@H]1C=C[C@@H](NC(=O)CC2CC2)[C@H](CO)O1)NCc1ccc(Cl)cc1 the results were EWS-Fli block inactive, PAX8 inh HTS inactive, PGC1a acetyl inh inactive, Env fusion inh 55[16.7 µM], GSIS activator inactive and CFTR F508del cor inactive.
`C[C@@H]1CN([C@H](C)CO)C(=O)c2cc(NS(=O)(=O)c3ccc(F)cc3)ccc2O[C@@H](C)CCCCO[C@@H]1CN(C)Cc1ccccc1` gave EWS-Fli block inactive, PAX8 inh HTS 106, PGC1a acetyl inh inactive, Env fusion inh inactive, GSIS activator inactive and CFTR F508del cor inactive.
O=C(N[C@H]1CC[C@@H](CCNC(=O)C2CC2)O[C@@H]1CO)c1ccccn1 was read as EWS-Fli block inactive, PGC1a acetyl inh inactive, Env fusion inh inactive, GSIS activator inactive and CFTR F508del cor inactive.
`COc1ccc(OC)c(CN2C(=O)c3ccccc3C2c2nnnn2-c2c(C)cccc2C)c1` (stereo not given) gave EWS-Fli block inactive, PAX8 inh HTS inactive, Env fusion inh 67.9, GSIS activator inactive and CFTR F508del cor inactive.
Screening COc1ccc(/C=C/C(=O)NC(=S)NN2CCCCC2c2cccnc2)cc1OC (stereo not given) returned EWS-Fli block inactive, PAX8 inh HTS inactive, Env fusion inh inactive, GSIS activator 70 and CFTR F508del cor inactive.
`COCC(=O)N(C)C[C@H]1Oc2cc(C#CCC3CCCC3)ccc2S(=O)(=O)N([C@H](C)CO)C[C@H]1C` gave EWS-Fli block inactive, PAX8 inh HTS 69, PGC1a acetyl inh inactive, Env fusion inh inactive, GSIS activator inactive and CFTR F508del cor inactive.
`Nc1nn(S(=O)(=O)c2ccccc2)cc1-c1ccc([N+](=O)[O-])cc1` gave EWS-Fli block 83, PAX8 inh HTS inactive, PGC1a acetyl inh inactive, Env fusion inh inactive and GSIS activator inactive.
Cc1nc2sc(C(c3ccco3)N3CCC(Cc4ccccc4)CC3)c(O)n2n1 (stereo not given) was read as EWS-Fli block inactive, PAX8 inh HTS inactive, PGC1a acetyl inh inactive, Env fusion inh 82, GSIS activator inactive and CFTR F508del cor inactive.
For C[C@@H]1CCCCO[C@@H](CN(C)C(=O)C2CCCCC2)[C@@H](C)CN([C@H](C)CO)C(=O)c2cc(NS(=O)(=O)c3ccc(Cl)cc3)ccc2O1 the results were EWS-Fli block inactive, PAX8 inh HTS inactive, PGC1a acetyl inh inactive, Env fusion inh inactive, GSIS activator inactive and CFTR F508del cor inactive.
Screening COc1ccc(CNC(=O)C[C@@H]2CC[C@@H](NC(=O)c3ccc4c(c3)OCO4)[C@H](CO)O2)cc1 returned EWS-Fli block inactive, PAX8 inh HTS inactive, PGC1a acetyl inh inactive, Env fusion inh inactive, GSIS activator inactive and CFTR F508del cor inactive.
